Screens from PubChem BioAssay.
Many of the other results were omitted from the sample, so hits are more common in it than they were.
GIRK2 activator – Activates human GIRK2-containing potassium channels. P48051. HEK293 GIRK2/NPY4 cells, thallium flux fluorescence. activation (% efficacy), % for hits at 37.5 µM. 34,000 tested, under 10 active. AID 1259324;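 active = primary screen hit, no activity in plain HEK293 cells, and in GIRK2-only cells above 5% efficacy rising with concentration; inactive = the rest, including fluorescent compounds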;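 also: efficacy is normalized control-subtracted fluorescence 15 s after thallium addition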
Target sequence (P48051 whole entry, looked up): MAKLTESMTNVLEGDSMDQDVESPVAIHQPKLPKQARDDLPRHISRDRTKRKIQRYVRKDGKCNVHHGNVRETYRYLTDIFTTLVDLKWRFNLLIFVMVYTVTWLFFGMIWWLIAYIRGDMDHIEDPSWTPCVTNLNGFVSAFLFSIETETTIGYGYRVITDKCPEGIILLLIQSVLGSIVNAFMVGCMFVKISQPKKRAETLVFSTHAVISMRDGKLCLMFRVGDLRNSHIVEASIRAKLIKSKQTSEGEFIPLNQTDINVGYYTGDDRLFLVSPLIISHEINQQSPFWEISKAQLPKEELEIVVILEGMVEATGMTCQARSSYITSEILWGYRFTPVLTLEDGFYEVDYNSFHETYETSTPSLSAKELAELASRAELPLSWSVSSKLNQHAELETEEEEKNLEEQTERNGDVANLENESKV
GluA2 TARP mod – modulates AMPAR-stargazin complexes; calls only at 30 µM; HEK293 GluA2+stargazin, membrane potential dye (FDSS), glutamate EC50; hits were called plate by plate, in both directions; 3.5% of 40,000 active; AID 1259245; O88602+P19491;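 active = any of four per-well response measures lying three or more SD from its plate-wide compound average, in either direction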
* = called active by the depositor; i = inactive; nt = no result given; + = active, no number.

SMILES	GIRK2 activator	GluA2 TARP mod
Cc1cnc2c(c1SCC(=O)N1CCN(c3ccccc3)CC1)c(=O)n(C)c(=O)n2C	i	+
COCCn1c(C(=O)Nc2ccc(F)c(Cl)c2)cc2c(=O)n(C)c(=O)n(C)c21	i	+
COc1ccc2nc(-c3cccc(NC(=O)Nc4ccc(F)cc4)c3)cn2n1	i	+
CSc1ncccc1C(=O)N1CCC(CNC(=O)c2ccc(Br)o2)CC1	i	i
O=C1/C(=C/c2ccccc2F)Oc2cc(O)ccc21	nt	i
C=CCNC(=O)Nc1nc(C(=O)OCC)cs1	i	i
CCCc1nnc(NC(=O)c2c[nH]c3c(Cl)cccc3c2=O)s1	i	i
Cc1ccc(S(=O)(=O)N2CCN(CCn3cccn3)CC2)c(C)c1	i	+
CCOC(=O)c1c(NC(=O)C2CCN(S(C)(=O)=O)CC2)sc2c1CCCCC2	i	nt
CCC(C(=O)NCCOc1ccc2nnc(-c3ccc(OC)cc3)n2n1)c1ccccc1 (configuration not stated)	i	i
COc1ccc(SCCC(=O)Nc2ccc3c(c2)C(=O)NC3=O)cc1	i	+
Cc1cc(C)c(S(=O)(=O)Nc2ccc(F)cc2)c(C)c1N(C)S(C)(=O)=O	i	i
COc1ccc(N2CC(c3nc4ccccc4n3CC(O)COc3c(C)cccc3C)CC2=O)cc1 (configuration not stated)	i	i
COC(=O)Nc1nc(CC(=O)NCCc2c[nH]c3ccccc23)cs1	i	nt
O=c1nc(SCc2cccc([N+](=O)[O-])c2)c2c(n1CCCO)CCC2	i	i
O=C(Nc1cccc(-c2cnc3n2CCC3)c1)c1ccc2c(c1)OCO2	i	+
COc1cc(S(=O)(=O)Nc2cc(Cl)ccc2O)c(OC)cc1C	i	i
COc1cccc2cc(C(=O)Nc3nnc(-c4cc(C)n(C)n4)o3)oc12	i	+
O=C(NC1CCCCCC1)C1c2ccccc2C(=O)N1CCC1=CCCCC1 (configuration not stated)	i	+
CN1CCN(C(=O)c2cc3c(=O)n(C)c(=O)n(C)c3s2)CC1	i	+
O=C(NCC(O)(c1ccccc1)C(F)(F)F)C1COc2ccccc2O1 (configuration not stated)	i	i
Cc1ccc(Cl)cc1N1CCN(C(=O)Cn2c(-c3cnccn3)nc3ccccc32)CC1	i	+
O=C(NCC(O)(c1ccco1)C1CC1)Nc1ccccc1C(F)(F)F (configuration not stated)	i	i
CC(C)S(=O)(=O)c1ccc(C(=O)Nc2nc3c(s2)CSc2ccccc2-3)cc1	i	i
COc1ccc(NC(=O)CCc2csc(NS(=O)(=O)c3ccccc3)n2)cc1OC	i	i
SMILES	GIRK2 activator	GluA2 TARP mod
COc1ccc(/C=C2\SC(=S)N(c3cccc(C)c3C)C2=O)cc1OC	nt	i
CN(C1CCCC1)S(=O)(=O)c1ccc(C(=O)Nc2nc(-c3ccc4c(c3)OCO4)cs2)cc1	nt	i
O=C1CC(c2nc3ccccc3n2CC2CCCCC2)CN1CCc1ccccc1 (configuration not stated)	nt	+
Cc1cc(C)n(CCNC(=O)c2ccc(N3CCCC3)nn2)n1	i	i
CCOc1ccc(CC(=O)Nc2nc3c(OC)cc([N+](=O)[O-])cc3s2)cc1	nt	i
COc1ccc(NS(=O)(=O)c2ccc3c(c2)CCCC3)cc1N1CCCCC1=O	i	i
COCCNC(=O)Cc1ccc(NS(=O)(=O)c2ccc(F)c(C)c2)cc1	i	i
O=C(NCCc1ccccc1)C(=O)c1cn(CC(=O)N2CCOCC2)c2ccccc12	nt	+
COc1ccc(OC)c(-c2ccc(=O)n(Cc3ccc(Cl)cc3Cl)n2)c1	i	i
Cc1ccc(N2CC(c3nc4ccccc4n3Cc3ccccc3C)CC2=O)cc1 (configuration not stated)	nt	i
CCc1nnc(NS(=O)(=O)c2ccc(NC(=O)c3cc4cc([N+](=O)[O-])ccc4s3)cc2)s1	nt	+
O=C(C(=O)N1CCN(c2ncnc3c2nnn3-c2ccc(Cl)cc2)CC1)c1c[nH]c2ccccc12	nt	i
COCCCn1c(N)c(S(=O)(=O)c2cc(C)ccc2C)c2nc3ccccc3nc21	i	i
COc1ccc(S(=O)(=O)N2CCCc3cc(NC(C)=O)ccc32)cc1	nt	i
COc1ccc(-c2nnc(NC(C)=O)o2)c(OC)c1	nt	+
O=C(NCc1ccc(F)cc1)C(=O)NCC(O)(c1ccco1)C1CC1 (configuration not stated)	i	i
O=S(=O)(NCC(O)c1ccc(C(F)(F)F)cc1)c1ccccc1Cl (configuration not stated)	i	i
O=C(NCCCSCc1ccccc1)Nc1ncccn1	nt	i
Cn1nc(-c2cccc(NC(=O)C3c4ccccc4Oc4ccccc43)c2)ccc1=O	i	i
Cc1cc(NC(=O)CCCc2ccccc2)n(C2CCS(=O)(=O)C2)n1 (configuration not stated)	i	i
